# Measured values from PubChem BioAssay.
# Values joined by “and” are separate entries in the source; they are usually repeats but may differ in a detail not shown here. Equal values may be shown once. Active and inactive are the calls of the source.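 How the source made its calls, unless noted: active means inhibition at or above 50% relative to wild type and mutant plate controls; inactive means inhibition below 50%.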
# What was measured:
# [1] = inhibitors of TNFa-induced NFkB p65 translocation, primary screen, imaging, HUVEC, MLSMR starter and 10KST1 sets (AID 438;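 active means inhibition above 20% together with a positive visual image hit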;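 further: compound added about 3h40 before a 20 min TNFalpha stimulation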;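 on inhibition: signal is the nuclear over cytoplasmic p65 intensity ratio per well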); details: HUVEC TNFa-induced p65 nuclear translocation; cell count: measured here: nuclei count (cytotoxicity indicator), at 2.08 µM; inhibition: at 2 µM, stronger effect = higher value, 0% TNFa-plus-vehicle, 100% no-TNFa wells
# [2] = inhibitors of mutant huntingtin aggregation, primary screen, imaging, exon1htt(103Q)mCFP cells, high-content imaging (AID 483;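 active means visual image review flags a hit and inhibition of aggregation exceeds 20%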;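 further: compound exposure lasted 3 days before fixation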;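 on nuclei count: percent of the per-plate median nuclei count of sample wells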); details: exon1htt(103Q)mCFP cell line, aggregate imaging, at 2 µM; inhibition of aggregation: stronger effect = higher value; nuclei count: measured here: cell count, toxicity
# [3] = inhibitors of E-selectin induction by TNFa, primary screen, imaging, HUVEC, immunofluorescence, MLSMR starter and 10KST1 sets (AID 487;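 active means visually confirmed hit in the image check and inhibition above 20%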;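 on inhibition: signal is fraction of cell area covered by stained E-selectin grains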;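 on nuclei count: 100% = median nuclei count of all wells on the same plate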); details: HUVEC TNFalpha-induced E-selectin immunofluorescence imaging, at 2 µM; inhibition: stronger effect = higher value; nuclei count: measured here: cell number, toxicity
# [4] = DUSP6 inhibitors restoring Erk phosphorylation by chemical complementation, primary imaging in DUSP6-transfected HeLa (AID 609;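 active means compounds giving at least 50% inhibition in the cell-based MKP-3 phosphatase rescue imaging test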;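 on inhibition: phospho-Erk level distribution per well compared with pooled transfected vehicle control wells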); details: HeLa MKP-3 transfected, phospho-Erk imaging KS statistic, at 10 µM, cells stimulated with TPA for 15 min
# [5] = target: Dual specificity protein phosphatase 6 (Homo sapiens) (UniProt Q16828); assay: as above; details: HeLa MKP-3 transfected, phospho-Erk imaging KS statistic; at 10 µM; stronger effect = higher value; cells stimulated with TPA for 15 min
# [6] = target: Voltage-gated potassium channel subunit beta-2 (Rattus norvegicus) (UniProt P62483); assay: KvBeta enzyme negative modulators, primary screen, biochemical, NADPH fluorescence (AID 622;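 active means fluorescence slope higher than the sample average by over 3 SD, cut at about -0.22 in these data, passing the limit was not always enough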;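 further: slope of raw intensity against log time taken from 70 to 1610 s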); details: recombinant KvBeta, 4-cyanobenzaldehyde reduction, at 10 µM, stronger effect = higher value
# [7] = target: Voltage-gated potassium channel subunit beta-2 (Rattus norvegicus) (UniProt P62483); assay: KvBeta positive modulators, primary screen, biochemical, NADPH fluorescence (AID 623;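 active means NADPH fluorescence slope more negative than the mean of all samples by about 3 SD, 99.7% confidence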;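 further: fluorescence intensity change per second fitted from 20 to 320 s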); details: Recombinant KvBeta, NADPH fluorescence decrease slope, 10 min; at 10 µM; stronger effect = lower value
# [8] = target: Alpha-2C adrenergic receptor (Homo sapiens) (UniProt P18825); assay: modulators of alpha2C/GIRK thallium flux, primary screen, cell-based, HEK293 alpha2C/GIRK1/2 (AID 624;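 active means fluorescence slope after compound addition differing from the mean of all screened samples at 99.7% confidence, in either direction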;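 further: slope of fluorescence ratio to pre-addition baseline per second over 15 to 24 s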); details: thallium flux BTC fluorescence, at 10 µM, actives lie on both sides
# [9] = inhibitors of larval lipid processing in zebrafish, primary screen, whole organism, PED6 fluorescence, gall bladder and intestine (AID 686;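 active means a full or partial loss of lipid-probe fluorescence in the fish gall bladder, intestine or both, judged by eye; inactive means no fluorescence loss, or compound toxic to the fish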;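 further: larvae 5 to 7 days old with five fish per well; signal comes from phospholipase A2 cleavage of quenched PED6 carried via bile; overnight exposure to compound and PED6 before scoring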); details: Zebrafish larvae PED6 lipid processing, fluorescence scoring; screened at 20 µM (by protocol)
# [10] = inhibitors of Chlamydomonas gravitaxis, primary screen, whole organism, Chlamydomonas reinhardtii, WT vs cilia-less mutant, absorbance, 96-well (AID 463189); details: OD600 absorbance, 2 days, at 10 µM, stronger effect = higher value;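 further: 0% = wild type cc124 cells in DMSO and 100% = ciliumless bld1 mutant cells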
# [11] = inhibitors of Sendai virus-induced IRF3 signaling, primary screen, TLR/RLR signaling modifier project, cell-based, Sendai virus stimulus, luciferase, 10K MLSCN set (AID 602276;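 active means inhibition at or above 50% at 10 µM; inactive means inhibition below 50%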;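 further: firefly luciferase from ISG56 promoter only with Renilla not read in this screen; 0% = Sendai virus plus DMSO and 100% = medium plus DMSO without virus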); details: HEK293 RL24 IRF3 luciferase reporter, at 10 µM, stronger effect = higher value
# [12] = inhibitors of poly I:C-induced TLR3 signaling, primary screen, cell-based, poly I:C stimulus, luciferase, 10K MLSCN set (AID 602277;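 active means inhibition of the reporter signal at or above 50%; inactive means inhibition below 50%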); details: HEK293-TLR3 RL24 IRF3 luciferase reporter, at 10 µM, stronger effect = higher value
# [13] = measured here: cell density z-score
# [14] = measured here: nuclear c-Myc green intensity z-score
# [15] = measured here: nuclear pErk red intensity z-score, stronger effect = higher value
# Alpha-2C adrenergic receptor (Homo sapiens), sequence (P18825 whole entry, looked up): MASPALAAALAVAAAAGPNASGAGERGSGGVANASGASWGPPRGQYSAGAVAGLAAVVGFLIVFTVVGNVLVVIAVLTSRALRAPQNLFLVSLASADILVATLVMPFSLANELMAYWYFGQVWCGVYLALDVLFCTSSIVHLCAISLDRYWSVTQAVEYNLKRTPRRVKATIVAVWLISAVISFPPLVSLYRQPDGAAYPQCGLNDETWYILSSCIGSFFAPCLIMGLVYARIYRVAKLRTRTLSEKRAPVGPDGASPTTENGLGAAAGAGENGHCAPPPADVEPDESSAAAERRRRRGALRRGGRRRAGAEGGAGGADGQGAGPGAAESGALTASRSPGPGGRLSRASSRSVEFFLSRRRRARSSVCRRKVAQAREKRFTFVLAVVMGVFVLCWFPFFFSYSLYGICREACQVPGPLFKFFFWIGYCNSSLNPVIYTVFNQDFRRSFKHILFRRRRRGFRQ
# Dual specificity protein phosphatase 6 (Homo sapiens), sequence (Q16828 whole entry, looked up): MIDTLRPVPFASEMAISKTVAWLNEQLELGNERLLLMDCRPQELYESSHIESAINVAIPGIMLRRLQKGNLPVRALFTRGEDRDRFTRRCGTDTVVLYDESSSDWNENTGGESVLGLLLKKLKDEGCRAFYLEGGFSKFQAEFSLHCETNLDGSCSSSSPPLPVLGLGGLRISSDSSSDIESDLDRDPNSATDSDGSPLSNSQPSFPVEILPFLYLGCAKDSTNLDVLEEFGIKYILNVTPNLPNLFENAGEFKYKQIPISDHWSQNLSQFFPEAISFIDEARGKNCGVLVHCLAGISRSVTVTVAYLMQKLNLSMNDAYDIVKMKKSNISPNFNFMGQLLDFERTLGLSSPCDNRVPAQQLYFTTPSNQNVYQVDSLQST
# Voltage-gated potassium channel subunit beta-2 (Rattus norvegicus), sequence (P62483 whole entry, looked up): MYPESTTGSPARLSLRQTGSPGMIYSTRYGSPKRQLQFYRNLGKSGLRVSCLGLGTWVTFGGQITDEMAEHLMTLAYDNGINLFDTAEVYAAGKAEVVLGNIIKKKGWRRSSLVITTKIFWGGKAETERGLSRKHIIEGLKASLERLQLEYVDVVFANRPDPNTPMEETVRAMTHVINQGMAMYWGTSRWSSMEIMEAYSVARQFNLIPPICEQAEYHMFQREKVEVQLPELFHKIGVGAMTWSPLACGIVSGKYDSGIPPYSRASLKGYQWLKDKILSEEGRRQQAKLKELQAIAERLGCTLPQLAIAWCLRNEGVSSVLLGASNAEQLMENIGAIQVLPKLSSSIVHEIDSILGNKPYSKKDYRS
Compound,cell count [1],inhibition [1],inhibition of aggregation [2],nuclei count [2],inhibition [3],nuclei count [3],"z-score [4, 13]","z-score [4, 14]","z-score [4, 15]",inhibition [5],fluorescence slope [6],NADPH fluorescence slope [7],slope [8],outcome [9],inhibition [10],inhibition [11],inhibition [12]
CCC(NC(C)C)C(O)c1ccc(O)c2[nH]c(=O)ccc12 (stereo not given),682,-3% (inactive),-11.3% (inactive),109%,-80% (inactive),142%,0.193,0.138,0.273,13.3% (inactive),-0.49 (inactive),-3.3e-05 (inactive),0.00523 (inactive),inactive,23.9% (inactive),17.4% (inactive),45.8% (inactive)
CC1=C(/C=C/C(C)=C/C=C/C(C)=C/C(=O)O)C(C)(C)CCC1,678,3.5% (inactive),-22.6% (inactive),97.6%,-69% (inactive),121%,-0.898,1.94,-1.68,19% (inactive),-0.448 (inactive),-4.4e-05 (inactive),0.00401 (inactive),inactive,8.28% (inactive) and -12% (inactive),-11.8% (inactive),-27.2% (inactive)
O=[N+]([O-])c1cccc2cn[nH]c12,615,1.2% (inactive),15.8% (inactive),81.4%,-87% (inactive),116%,2.27,-1.27,-1.46,3.45% (inactive),-0.448 (inactive),-7.3e-05 (inactive),0.00537 (inactive),inactive,4.7% (inactive) and 1.19% (inactive),15.9% (inactive),50.4% (active)
CN1[C@@H](CC(=O)c2ccccc2)CCC[C@H]1C[C@H](O)c1ccccc1,617,-3.2% (inactive),-2.2% (inactive),96.2%,-81.3% (inactive),120%,-0.242,-0.85,0.339,21.2% (inactive),-0.436 (inactive),-0.000135 (inactive),0.00528 (inactive),inactive,1.79% (inactive) and -5.55% (inactive),8% (inactive),31.3% (inactive)
CCC(C)n1ncn(-c2ccc(N3CCN(c4ccc(OCC5COC(Cn6cncn6)(c6ccc(Cl)cc6Cl)O5)cc4)CC3)cc2)c1=O (stereo not given),587,3.2% (inactive),-63.7% (inactive),140%,-162% (inactive),121%,0.653,-0.579,-0.684,1.38% (inactive),-0.456 (inactive),-5.2e-05 (inactive),0.00423 (inactive),inactive,5.29% (inactive),33.8% (inactive),4.61% (inactive)
CCN1CCN(c2cc3c(cc2F)c(=O)c(C(=O)O)cn3C2CC2)CC1,605,1.1% (inactive),3.3% (inactive),97.3%,-41.3% (inactive),116%,0.332,0.418,0.882,-5.24% (inactive),-0.498 (inactive),1.7e-06 (inactive),0.0049 (inactive),inactive,-15.2% (inactive),1.29% (inactive),31.6% (inactive)
Cc1nc(SC2C=CS(=O)(=O)C2)n[nH]1 (stereo not given),427,-0.8% (inactive),10.8% (inactive),98.1%,-43.2% (inactive),139%,-0.37,0.156,1.24,-6.86% (inactive),-0.482 (inactive),-0.000222 (inactive),0.00468 (inactive),inactive,-12% (inactive),14.6% (inactive),18.4% (inactive)
CCC(=O)N[C@@H]1CC(C(C)(C)NC(=O)CC)CC=C1C (stereo not given in full),537,-16.4% (inactive),-10.9% (inactive),110%,-21.9% (inactive),137%,-0.93,0.526,-0.616,-6.06% (inactive),-0.349 (inactive),-1e-06 (inactive),0.00698 (inactive),inactive,6.4% (inactive),18.2% (inactive),18.8% (inactive)
CCCOc1cccc(-c2nnc(N)s2)c1,605,-3.6% (inactive),-31.3% (inactive),108%,-83.5% (inactive),111%,0.352,-0.262,-0.207,-11.5% (inactive),-0.443 (inactive),-5.5e-05 (inactive),0.00934 (inactive),inactive,-3.59% (inactive),-30.1% (inactive),-65.7% (inactive)
CC(C)[N+](C)(CCOC(=O)C1c2ccccc2Oc2ccccc21)C(C)C,683,-4.8% (inactive),-28.8% (inactive),115%,-133% (inactive),138%,-0.466,-0.573,0.578,-2.46% (inactive),-0.487 (inactive),2.5e-06 (inactive),0.00524 (inactive),inactive,0.683% (inactive) and 0.468% (inactive),20.3% (inactive),39.4% (inactive)
OCCN(CCO)c1nc(N2CCCCC2)c2nc(N(CCO)CCO)nc(N3CCCCC3)c2n1,547,-6.1% (inactive),-4% (inactive),110%,-59.7% (inactive),134%,0.412,0.0897,0.61,-0.493% (inactive),-0.056 (active),-1.2e-07 (inactive),0 (inactive),inactive,1.16% (inactive) and 19.1% (inactive),10.6% (inactive),-14.4% (inactive)
COc1ccc(-n2c(SCC(N)=O)nc3sc4c(c3c2=O)CCN(C)C4)cc1,537,-5.6% (inactive),32% (inactive),58%,-51.4% (inactive),134%,-0.15,1.95,-0.53,-2.69% (inactive),-0.305 (inactive),-1.8e-06 (inactive),0.00454 (inactive),inactive,-8.09% (inactive),-4.01% (inactive),0.612% (inactive)
Nc1ccc2cn[nH]c2c1,616,0.3% (inactive),9% (inactive),94.8%,-58.4% (inactive),123%,-0.59,0.481,-0.693,5.79% (inactive),-0.531 (inactive),-2.3e-05 (inactive),0.00412 (inactive),inactive,-10.8% (inactive),3.56% (inactive),33% (inactive)
CCCCN1C[C@H](O)[C@@H](O)[C@H](O)[C@H]1CO,594,-9.5% (inactive),-4.6% (inactive),109%,-34.3% (inactive),129%,0.947,-0.313,0.0804,15.3% (inactive),-0.473 (inactive),1.5e-05 (inactive),0.00474 (inactive),inactive,22.3% (inactive),14% (inactive),19.6% (inactive)
CCCCCC(=O)O[C@]1(C(C)=O)CC[C@H]2[C@@H]3CCC4=CC(=O)CC[C@]4(C)[C@H]3CC[C@@]21C,601,-6.9% (inactive),2.3% (inactive),104%,-58.2% (inactive),122%,-1.27,-0.399,1.24,13.3% (inactive),-0.444 (inactive),-6.6e-05 (inactive),0.00545 (inactive),inactive,3.11% (inactive),0.124% (inactive),48% (inactive)
O=C(O)c1ccc(COc2c(F)c(F)c(F)c(F)c2F)o1,492,-12.2% (inactive),-42.8% (inactive),99.6%,-83.7% (inactive),129%,0.991,-1.28,-0.83,-3.5% (inactive),-0.433 (inactive),-0.000148 (inactive),0.00486 (inactive),inactive,-7.74% (inactive),-5.03% (inactive),-6.07% (inactive)
OC[C@H]1O[C@@H](n2cnc3c(NC4CCCC4)ncnc32)[C@H](O)[C@@H]1O,528,-13.1% (inactive),-15.5% (inactive),110%,-19.6% (inactive),126%,1.27,-0.327,-0.893,11.3% (inactive),-0.459 (inactive),2.3e-05 (inactive),0.00611 (inactive),inactive,30.3% (inactive),-1.14% (inactive),12.9% (inactive)
COc1ccc(/C=C/C(=O)Nc2ccccc2C(=O)O)cc1OC,476,-4.9% (inactive),-20.4% (inactive),103%,-112% (inactive),128%,0.437,-0.319,-0.448,15.3% (inactive),-0.492 (inactive),-8.1e-05 (inactive),0.0062 (inactive),inactive,3.58% (inactive) and -6.51% (inactive),16.4% (inactive),23.3% (inactive)
O=C(CCCN1CC=C(n2c(=O)[nH]c3ccccc32)CC1)c1ccc(F)cc1,658,-2.1% (inactive),-8.1% (inactive),105%,-156% (inactive),128%,-0.186,0.167,0.602,19.2% (inactive),-0.516 (inactive),-7.4e-05 (inactive),0.00484 (inactive),inactive,5.84% (inactive),-12.2% (inactive),-37.3% (inactive)
Cc1cccc(N(C)C(=S)Oc2ccc3ccccc3c2)c1,604,-0.1% (inactive),1.5% (inactive),115%,-124% (inactive),117%,-0.0512,0.405,-0.61,5.42% (inactive),-0.463 (inactive),-2.6e-05 (inactive),0.00625 (inactive),active; weak signal in gallbladder and intestine,97.3% (active),-6.47% (inactive),-10.7% (inactive)
